Assay outcomes as filed in PubChem.
Most compounds without a hit are left out; they make up all but 4.8% or so of the library.
ATXN2 expr inh – reduces ATXN2 reporter expression in HEK-293 cells; Potency, µM (series often up to 57 µM), for inactives: at the highest dose activity change, negative = inhibition, usual class: inhibitors; HEK-293 ATXN2-luciferase reporter, luminescence, 24 h; 0.72% of 360,000 active; AID 1745845; further: potency means the concentration at half of the fitted maximal effect; on the % scale 0 is the no-effect control and ±100 the full control effect; nearly all actives have a fitted effect of over 55% in size
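ATXN2-luciferase reporter cells (luciferase flanked by upstream and downstream ATXN2 gene portions) were treated 24 h at 37 °C with compounds at up to 57 uM. SteadyGlo luminescence gave expression; GF-AFC fluorescence gave viability.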
TGFb SMAD3 inh – blocks TGF-b signaling. HepG2 CAGA-GFP TGF-b/SMAD3 reporter, GFP fluorescence, 18 h; TGF-beta stimulated, 500 pg/mL final. Potency, µM (titrated, usually from 46.1 µM), without a hit: at the highest dose activity, negative = inhibition, usual class: inhibitors. 1.2% of 410,000 active. AID 588855; further: potency means the concentration at half of the fitted maximal effect; on the % scale 0 is the no-effect control and ±100 the full control effect; nearly all actives have a fitted effect of over 65% in size
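TGF-beta reporter screen: HEPG2 CAGA-GFP, 1% FBS, 500 pg/mL TGF-beta final, 18 h; per-cell GFP summed per well; curves fitted and categorized by class.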
DRD3 agonist – agonists of human D3 dopamine receptor. 0.58% of 410,000 active. D3R DiscoveRx beta-arrestin cells, luminescence, 90 min. AID 652048. P35462. max activation, %; in the data active means max activation above about 30%; further: 0% is about no effect
Target sequence (P35462 whole entry, looked up): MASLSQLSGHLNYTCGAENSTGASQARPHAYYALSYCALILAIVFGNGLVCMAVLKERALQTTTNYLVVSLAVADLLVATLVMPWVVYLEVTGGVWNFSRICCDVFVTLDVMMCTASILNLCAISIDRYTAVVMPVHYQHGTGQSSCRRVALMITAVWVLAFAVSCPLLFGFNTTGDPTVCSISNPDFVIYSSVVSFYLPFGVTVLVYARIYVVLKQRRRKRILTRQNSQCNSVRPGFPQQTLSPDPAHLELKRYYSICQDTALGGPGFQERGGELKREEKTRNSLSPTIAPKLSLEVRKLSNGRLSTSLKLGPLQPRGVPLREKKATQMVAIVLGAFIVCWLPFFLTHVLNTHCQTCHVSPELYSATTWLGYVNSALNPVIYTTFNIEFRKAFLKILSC
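Agonist-mode cell screen: cells plated at 1500/well and incubated overnight at 37 °C, then exposed to library compounds for 90 min at 37 °C. Detection reagent was added for 30–60 min at room temperature, and luminescence was read.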
HepG2 viability – kills HepG2 cells in TGF-b inhibitor counter-screen; Potency, µM (series often up to 46.1 µM), inactives show top-dose activity change, negative = cytotoxicity, actives largely listed as cytotoxic; AID 588856; 0.76% of 410,000 active; HepG2 CAGA-GFP viability, ATP luminescence, 18 h; further: potency means the concentration at half of the fitted maximal effect
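HepG2 CAGA-GFP cells (1000/well, DMEM with 1% FBS) received compound, then TGF-beta at 500 pg/mL final, and were incubated 18 hours at 37 degrees C. Viability was read by CellTiter-Glo luminescence. Media-only wells were set as complete cell-killing and DMSO as no toxicity.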
DRD3 antagonist – antagonists of human D3 dopamine receptor. P35462. D3R cells, DiscoveRx beta-arrestin luminescence, antagonist mode; stronger effect = lower value. 2.5% of 360,000 active. max response, negative = inhibition, %; in the data active means max response below about -50%; inconclusive means no clear call, values can overlap the other calls; further: on the % scale 0 is the no-effect control and ±100 the full control effect
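Cells expressing the human receptor were seeded at 1500 cells/well, incubated overnight at 37 degrees C in 5% CO2, then exposed to library compounds with dopamine controls for 90 minutes at 37 degrees C before luminescent detection.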
ATXN viability – reduces viability in counter-screen for ATXN expression inhibitors | S2 cells (HEK-293 line with an ATXN2-luciferase reporter) viability, CellTiter-Fluor protease fluorescence, 24 h | Potency, µM (titrated, usually from 56.7 µM), usual class: cytotoxic | 0.49% of 400,000 active | AID 651635; further: potency means the concentration at half of the fitted maximal effect; nearly all actives have a fitted effect of over 40% in size
Numbers without * were called inactive. Unless noted, the call rests on the fitted dose curve; in most records, active means well fitted curve in the direction sought with a large enough effect; inconclusive means small, poorly fitted or top-dose-only effect, or another doubt; inactive means no such curve, though single readings can be large; an effect the other way counts as inactive or inconclusive.

For COc1ccc(C(=O)NCCN2CCCC2)cc1 the results were ATXN2 expr inh -5%, TGFb SMAD3 inh -4%, DRD3 agonist -11, HepG2 viability -13%, DRD3 antagonist -54* and ATXN viability inactive.
For COc1ccc(Oc2c(OC)cc([N+](=O)[O-])c3ncccc23)cc1 the results were ATXN2 expr inh -15%, TGFb SMAD3 inh 10%, DRD3 agonist 1, HepG2 viability -29%, DRD3 antagonist -11 and ATXN viability inactive.
`O=C(NCCN1CCOCC1)c1cc2sccc2n1Cc1ccc(F)cc1` gave ATXN2 expr inh -8%, TGFb SMAD3 inh -3%, DRD3 agonist -65, HepG2 viability -11%, DRD3 antagonist -97* and ATXN viability inactive.
`c1ccc(Nc2cc(Nc3ccccc3)[nH]n2)cc1` gave ATXN2 expr inh 3%, TGFb SMAD3 inh 16µM*, DRD3 agonist 1, HepG2 viability 10µM*, DRD3 antagonist -20 and ATXN viability inconclusive.
Screening Cc1ccc(Nc2nc(NCc3ccco3)c3ccccc3n2)cc1 returned ATXN2 expr inh inconclusive, TGFb SMAD3 inh 11µM*, DRD3 agonist -10, HepG2 viability -47%, DRD3 antagonist 0 and ATXN viability inactive.
Screening O=c1cc(CO)oc(C(Nc2ccccn2)c2ccccc2F)c1O (stereo unspecified) returned ATXN2 expr inh 0%, TGFb SMAD3 inh -6%, DRD3 agonist -5, HepG2 viability -17%, DRD3 antagonist -51* and ATXN viability inactive.
O=C(NCCN1CCCCC1)c1ccc(Cn2c(SCc3ccccc3)nc3cccnc32)cc1 was read as ATXN2 expr inh 4%, TGFb SMAD3 inh -1%, DRD3 agonist -8, HepG2 viability -58% and ATXN viability inconclusive.
`Cc1ccc(-c2nn(C)c(=O)c3ccccc23)cc1CO` gave ATXN2 expr inh 24%, TGFb SMAD3 inh -13%, DRD3 agonist -2, HepG2 viability -37%, DRD3 antagonist -50* and ATXN viability inactive.
Screening CC1(C)CC(=O)C(C=Nc2cccnc2/N=C/C2=C(O)CC(C)(C)CC2=O)=C(O)C1 returned ATXN2 expr inh 3%, TGFb SMAD3 inh 3%, DRD3 agonist -46, HepG2 viability -2%, DRD3 antagonist -143* and ATXN viability inactive.
`COc1ccc(NC(=O)Nc2nc(C(N)CC(C)C)cs2)cc1` (stereo unspecified) gave ATXN2 expr inh -36%, TGFb SMAD3 inh inconclusive, DRD3 agonist -9, HepG2 viability -45%, DRD3 antagonist -6 and ATXN viability inactive.
For O=C(Nc1csc([N+](=O)[O-])c1)Nc1c(Cl)cccc1Cl the results were TGFb SMAD3 inh -18%, DRD3 agonist -4, HepG2 viability -19%, DRD3 antagonist -15 and ATXN viability inactive.
`CCOc1cc(NS(=O)(=O)c2ccccc2)c(OCC)cc1NC(=O)c1ccco1` gave ATXN2 expr inh -8%, TGFb SMAD3 inh 0%, DRD3 agonist 0, HepG2 viability 4%, DRD3 antagonist -51* and ATXN viability inactive.
Cc1cccnc1C(NC(=O)C1CCN(CCCc2ccccc2)CC1)c1ccc(Cl)cc1 (stereo unspecified) was read as ATXN2 expr inh inconclusive, TGFb SMAD3 inh inconclusive, DRD3 agonist -16, HepG2 viability 11µM*, DRD3 antagonist -78* and ATXN viability inconclusive.
Screening CCOC(=O)CCS(=O)(=O)c1nc(-c2ccccc2)cc(C(F)(F)F)n1 returned ATXN2 expr inh inconclusive, TGFb SMAD3 inh inconclusive, DRD3 agonist -21, HepG2 viability -119% and DRD3 antagonist -51*.
